According to PubChem BioAssay:

Assay: blood-stage malaria parasite viability loss – strain 3D7, DAPI fluorescence, 100 nL, primary screen (AID 1184);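 further: parasites grown inside human red blood cells in medium with human serum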
Settings: P. falciparum 3D7 growth, 3 d, higher = more signal

Compound	z-score
COC(=O)[C@@]1(Cc2ccc(F)cc2)[C@H]2c3cc(C(=O)N(C)C)n(CCN4CCOCC4)c3C[C@H]2CN1C(=O)c1ccccc1	-1.45
C[N+](C)(C)CCCCCCNC(=O)[C@@H]1C[C@@H]2C(=O)N[C@@H](Cc3ccccc3)C(=O)N2[C@@H]1c1ccc(O)cc1	-0.324
CO[C@H]1O[C@H](CO)[C@@H](OC(=O)Nc2ccc(C(F)(F)F)cc2)[C@H](OC(=O)Nc2ccccc2-c2ccccc2)[C@@H]1OC(=O)Nc1ccccc1-c1ccccc1	-2.28
C=C(CCCC)/C(=C/C[C@H](OC(C)=O)c1cccc(OCCO)c1)c1cc(C(=O)OC)ccc1OC	-2.35
COc1ccc([Si](C)(C)[C@H]2[C@H](CCn3cc([C@H](O)c4ccccc4)nn3)O[C@@]3(C(=O)N(C)c4c(Br)cc(C)cc43)[C@@H]2C)cc1	-2.41
COCCOC(=O)N1C(=O)[C@@]2(c3cc(C#CC4(O)CCCCCC4)ccc31)[C@H](C(=O)N1CCc3cc(OC)c(OC)cc3C1)[C@H]1C(=O)O[C@H](c3ccccc3)[C@H](c3ccccc3)N1[C@@H]2c1ccc(O)cc1	-1.72
C=CCOC(=O)[C@H]1[C@@H]2C(=O)O[C@@H](c3ccccc3)[C@@H](c3ccccc3)N2[C@@H](c2ccc(OCCOC(=O)[C@H]3C[C@H]4C(=O)NCC(=O)N4[C@H]3c3ccc(O)cc3)cc2)[C@]12C(=O)Nc1ccc(I)cc12	-1.83
COCCOC(=O)N1C(=O)[C@@]2(c3cc(C#CC4=CCCCC4)ccc31)[C@H](c1ccc(OCCO)cc1)N1[C@H](c3ccccc3)[C@H](c3ccccc3)OC(=O)[C@H]1[C@@H]2C(=O)N1CCCCCCC1	-2.06
CCOC(=O)C1=C(C(=O)OCC)N(S(=O)(=O)CC[Si](C)(C)C)[C@H](c2ccccc2)CC1	-1.81
C=CCC(OC(C)=O)[C@@H]1[C@@H](N(Cc2cc3ccccc3o2)C(=O)c2ccc(-c3ccccc3)cc2)c2cc(OCCCO)ccc2N1C(=O)c1ccc2ccccc2n1 (stereo not given in full)	-1.49
O=C1O[C@@H](c2ccccc2)[C@@H](c2ccccc2)N2[C@@H](c3ccc(O)cc3)[C@]3(C(=O)Nc4ccc(C#CC5=CCCCC5)cc43)[C@@H](C(=O)N3CCCCCCC3)[C@H]12	-1.99
COCCOC(=O)N1C(=O)[C@@]2(c3cc(C#CCC(C(=O)OC)C(=O)OC)ccc31)[C@H](C(=O)N1CCc3cc(OC)c(OC)cc3C1)[C@H]1C(=O)O[C@H](c3ccccc3)[C@H](c3ccccc3)N1[C@@H]2c1ccc(O)cc1	-2.02
C=C(/C(=C/C[C@H](OC(=O)c1ccncc1)c1ccccc1OCCO)c1cc(C(=O)OC)ccc1OC)C(C)C	-2.85
NCCCC[C@@H]1NC(=O)[C@H]2C[C@@H](C(=O)O)[C@@H](c3cccc(OCCO)c3)N2C1=O	-0.0736
CCCCN1CC=CC23O[C@@H]4/C=C\CCC(C)OC(=O)C4[C@H]2C(=O)N(C(C)CO)[C@@H]3C1=O (stereo not given in full)	0.105
CC(=O)c1ccc(C(O)C2C=CC3C(=O)NC(=O)C3N2Nc2ccc(Cl)cc2Cl)cc1 (stereo not given)	-0.677
C[N+](C)(C)CCCC[C@@H]1NC(=O)[C@H]2C[C@@H](C(=O)NCCCCCNC(=O)CS)[C@@H](c3ccc(O)cc3)N2C1=O	-0.0941
CN(C)CCCCNC(=O)[C@H]1C[C@H]2C(=O)N[C@@H](Cc3ccccc3)C(=O)N2[C@H]1c1cccc(OCCO)c1	-0.0613

Compound	z-score
NC(=O)NCC#Cc1ccc2c(c1)[C@]1(C(=O)N2)[C@H](C(=O)Nc2nc3ccccc3s2)[C@H]2C(=O)O[C@H](c3ccccc3)[C@H](c3ccccc3)N2[C@@H]1c1ccc(OCCO)cc1	-0.245
CC(C)CNC(=O)[C@@H]1c2ccccc2C(=O)N(Cc2ccccc2Cl)[C@H]1c1ccc(CO)cc1	0.134
C=CCNC(=O)[C@H]1[C@@H]2C(=O)O[C@@H](c3ccccc3)[C@@H](c3ccccc3)N2[C@@H](c2ccc(O)cc2)[C@]12C(=O)Nc1ccc(C#CC3=CCCCC3)cc12	-0.51
CN(C)C(=O)[C@]1(Cc2ccccc2CN=[N+]=[N-])N=C(c2ccc(OCCCO)cc2)O[C@@H]1c1ccccc1N=[N+]=[N-]	-1.89
COCCn1c(C(=O)N2CCCC2)cc2c1C[C@H]1CN(C(=O)c3ccccc3)[C@@](Cc3ccccc3)(C(=O)OC)[C@@H]21	-1.22
CCCC[C@@H](O)C1=C(COC)Cn2c(=O)n(-c3ccccc3)c(=O)n2[C@H]1CO	0.519
CN(C)C(=O)[C@]1(Cc2ccccc2)N=C(c2ccc(OCCCO)cc2)O[C@@H]1c1ccccc1	-2.38
COc1ccc([Si](C)(C)[C@H]2[C@H](CCO)O[C@@]3(C(=O)N(Cc4ccc(N5CCOC5=O)cc4)c4ccccc43)[C@@H]2C)cc1	-2.76
C=CCC(OC(C)=O)[C@@H]1[C@@H](N(Cc2cccc3ccccc23)C(=O)c2ccc(-c3ccccc3)cc2)c2cc(OCCCO)ccc2N1C(=O)c1ccc2ccccc2n1 (stereo not given in full)	-0.198
C=CC[C@@]1(C(=O)O)N=C(c2ccc(OCCCO)cc2)O[C@@H]1c1ccccc1CN=[N+]=[N-]	-1.34
COC(=O)c1c(CC[C@@H](CO)NC(=O)N[C@@H](Cc2ccccc2)Cn2cc(-c3cncn3C)nn2)oc(C(C)=O)c1C(=O)OC	-2.06
COC(=O)Cn1c(C(=O)N(C)C)cc2c1C[C@H]1CN(C(=O)c3ccccc3)[C@@](Cc3ccc(OC)cc3)(C(=O)OC)[C@@H]21	-1.62
CCCC=C(CCC)[C@@H](NS(=O)(=O)c1ccc(Cl)cc1)c1ccccc1	-1.11
COc1ccc(CCNC(=O)[C@@H]2c3ccccc3C(=O)N(CC34CC5CC(CC(C5)C3)C4)[C@H]2c2ccc(CO)cc2)cc1	-2.14
NC(=O)N1C(=O)C2C(C1=O)C1C=C(CCCO)C2C(c2ccc(CN3CCCC3)cc2)N1Cc1cccc(OC(F)(F)F)c1 (stereo not given)	-2.28
COc1ccc([Si](C)(C)[C@H]2[C@H](CCn3cc([C@H](O)c4ccccc4)nn3)O[C@@]3(C(=O)N(c4ccccc4)c4ccccc43)[C@@H]2C)cc1	-1.18
CCCC=C(CCC)[C@@H](NC(=O)c1ccccc1)c1ccc(C(=O)OC)cc1	-0.891
